# Experimental data as given in the supplement of paper PMC8728848.
# The entries come from a sample that favours the strongest signals as a whole.
# Assays:
# Assay in all cases: glycan array binding signal (z-score within array); higher = stronger binding
# Settings in all cases: glycan notation: IUPAC condensed, linker removed
# [1] = biological target: Gal(b1-4)GlcNAc(b1-3)Gal(b1-4)GlcNAc(b1-3)Gal(b1-4)GlcNAc(b1-3)Gal(b1-4)GlcNAc(b1-3)Gal(b1-4)GlcNAc(b1-3)Gal(b1-4)GlcNAc(b1-2)Man(a1-3)[Gal(b1-4)GlcNAc(b1-3)Gal(b1-4)GlcNAc(b1-3)Gal(b1-4)GlcNAc(b1-3)Gal(b1-4)GlcNAc(b1-3)Gal(b1-4)GlcNAc(b1-3)Gal(b1-4)GlcNAc(b1-2)Man(a1-6)]Man(b1-4)GlcNAc(b1-4)GlcNAc
# Outline: (§1)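 Columns mapping to the same glycan were averaged after glycan names were converted to IUPAC-condensed notation. The data come from 3228 arrays in the Consortium for Functional Glycomics database, limited to those with an available protein sequence. Binding is reported as a within-array Z-score averaged across arrays of one protein sequence and across linkers.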
# [2] = biological target: Gal(b1-4)GlcNAc(b1-6)Gal(b1-4)GlcNAc
# Outline: as §1
# [3] = biological target: Gal(b1-4)GlcNAc(b1-6)[Gal(b1-4)GlcNAc(b1-3)]GalNAc
# Outline: as §1
# Gal3S(b1-4)GlcNAc = biological target: Gal3S(b1-4)GlcNAc
# Outline: as §1
# [4] = biological target: Gal3S(b1-4)[Fuc(a1-3)]Glc6S
# Outline: as §1
# [5] = biological target: Gal3S(b1-4)[Fuc(a1-3)]GlcNAc
# Outline: as §1
# Gal6S(b1-4)GlcNAc6S = biological target: Gal6S(b1-4)GlcNAc6S
# Outline: as §1
# GalNAc(a1-3)GalNAc = biological target: GalNAc(a1-3)GalNAc
# Outline: as §1
# [6] = biological target: GalNAc(b1-3)Gal(a1-4)Gal(b1-4)GlcNAc(b1-3)Gal(b1-4)Glc
# Outline: as §1
# [7] = biological target: GalNAc(b1-3)Gal(a1-6)Gal(b1-4)Glc
# Outline: as §1
# GalNAc3S(b1-4)GlcNAc3S = biological target: GalNAc3S(b1-4)GlcNAc3S
# Outline: as §1
# Glc(a1-4)Glc = biological target: Glc(a1-4)Glc
# Outline: as §1
# [8] = biological target: GlcNAc(a1-4)Gal(b1-4)GlcNAc(b1-3)Gal(b1-4)[Fuc(a1-3)]GlcNAc(b1-3)Gal(b1-4)[Fuc(a1-3)]GlcNAc
# Outline: as §1
# [9] = biological target: GlcNAc(b1-3)Gal(b1-4)GlcNAc(b1-3)Gal(b1-4)GlcNAc(b1-2)Man(a1-3)[GlcNAc(b1-3)Gal(b1-4)GlcNAc(b1-3)Gal(b1-4)GlcNAc(b1-2)Man(a1-6)]Man(b1-4)GlcNAc(b1-4)GlcNAc
# Outline: as §1
# [10] = biological target: GlcNAc(b1-3)Gal(b1-4)GlcNAc(b1-3)Gal(b1-4)GlcNAc(b1-3)Gal(b1-4)GlcNAc(b1-2)Man(a1-3)[GlcNAc(b1-3)Gal(b1-4)GlcNAc(b1-3)Gal(b1-4)GlcNAc(b1-3)Gal(b1-4)GlcNAc(b1-2)Man(a1-6)]Man(b1-4)GlcNAc(b1-4)GlcNAc
# Outline: as §1
# [11] = biological target: GlcNAc(b1-4)[GlcNAc(b1-6)]GalNAc
# Outline: as §1
# Kdn(a2-6)Gal(b1-4)GlcNAc = biological target: Kdn(a2-6)Gal(b1-4)GlcNAc
# Outline: as §1
# [12] = biological target: Man(a1-2)Man(a1-3)[Man(a1-2)Man(a1-6)]Man(a1-6)[Man(a1-2)Man(a1-2)Man(a1-3)]Man
# Outline: as §1
# [13] = biological target: Man(a1-2)Man(a1-3)[Man(a1-2)Man(a1-6)]Man(a1-6)[Man(a1-2)Man(a1-2)Man(a1-3)]Man(b1-4)GlcNAc(b1-4)GlcNAc
# Outline: as §1
# [14] = biological target: Man(a1-2)Man(a1-6)[Man(a1-3)]Man(a1-6)[Man(a1-2)Man(a1-2)Man(a1-3)]Man
# Outline: as §1
# [15] = biological target: Neu5Ac(a2-3)Gal(b1-3)GlcNAc(b1-2)Man
# Outline: as §1
# [16] = biological target: Neu5Ac(a2-3)Gal(b1-3)GlcNAc(b1-6)GalNAc
# Outline: as §1
# [17] = biological target: Neu5Ac(a2-3)Gal(b1-3)[Fuc(a1-4)]GlcNAc
# Outline: as §1
# [18] = biological target: Neu5Ac(a2-3)Gal(b1-3)[GlcNAc(b1-6)]GalNAc
# Outline: as §1
# [19] = biological target: Neu5Ac(a2-3)Gal(b1-3)[Neu5Ac(a2-6)]GlcNAc(b1-3)[Fuc(a1-3)[Gal(b1-4)]GlcNAc(b1-6)]Gal(b1-4)Glc
# Outline: as §1
# [20] = biological target: Neu5Ac(a2-3)Gal(b1-4)GlcNAc(b1-3)Gal(b1-4)GlcNAc(b1-3)Gal(b1-4)GlcNAc(b1-2)Man(a1-3)[Neu5Ac(a2-3)Gal(b1-4)GlcNAc(b1-3)Gal(b1-4)GlcNAc(b1-3)Gal(b1-4)GlcNAc(b1-2)Man(a1-6)]GalNAc
# Outline: as §1
# [21] = biological target: Neu5Ac(a2-3)Gal(b1-4)[Fuc(a1-3)]GlcNAc(b1-3)Gal(b1-4)[Fuc(a1-3)]GlcNAc(b1-3)Gal(b1-4)[Fuc(a1-3)]GlcNAc
# Outline: as §1
# [22] = biological target: Neu5Ac(a2-3)Gal(b1-4)[Fuc(a1-3)]GlcNAc(b1-3)GalNAc
# Outline: as §1
# Neu5Ac(a2-6)Gal(b1-4)Glc = biological target: Neu5Ac(a2-6)Gal(b1-4)Glc
# Outline: as §1
# [23] = biological target: Neu5Ac(a2-6)Gal(b1-4)GlcNAc(b1-2)Man(a1-3)[Man(a1-6)]Man(b1-4)GlcNAc(b1-4)GlcNAc
# Outline: as §1
binder,measurement,setting,value
EUL D1A second (Oryza sativa) (protein) GAATACTIGGVPVHTVRVFSAAGEDYCLTVRNGTACLAPKNPRDDYQHWIKDMRHSNKIRDEEGYPAFALVNKVTGEAIKHSTGQGHPVKLVPYNPEYQDESVLWTESKDVGKGFRCIRMVNNIYLNFDAFHGDKDHGGIHDGTEIVLWKWCEGDNQRWKILPWILEQKLISEEDLNSAVDHHHHHH,glycan array binding signal (z-score),[1],0.069
same,glycan array binding signal (z-score),[2],-0.144
same,glycan array binding signal (z-score),[3],-0.385
same,glycan array binding signal (z-score),Gal3S(b1-4)GlcNAc,0.255
same,glycan array binding signal (z-score),[4],2.74
same,glycan array binding signal (z-score),[5],2.4
same,glycan array binding signal (z-score),Gal6S(b1-4)GlcNAc6S,0.99
same,glycan array binding signal (z-score),GalNAc(a1-3)GalNAc,-0.302
same,glycan array binding signal (z-score),[6],-0.809
same,glycan array binding signal (z-score),[7],-0.495
same,glycan array binding signal (z-score),GalNAc3S(b1-4)GlcNAc3S,-0.9
same,glycan array binding signal (z-score),Glc(a1-4)Glc,0.317
same,glycan array binding signal (z-score),[8],2.44
same,glycan array binding signal (z-score),[9],0.61
same,glycan array binding signal (z-score),[10],0.539
same,glycan array binding signal (z-score),[11],-0.443
same,glycan array binding signal (z-score),Kdn(a2-6)Gal(b1-4)GlcNAc,-1.38
same,glycan array binding signal (z-score),[12],-0.985
same,glycan array binding signal (z-score),[13],1.93
same,glycan array binding signal (z-score),[14],0.706
same,glycan array binding signal (z-score),[15],3.06
same,glycan array binding signal (z-score),[16],-0.587
same,glycan array binding signal (z-score),[17],0.596
same,glycan array binding signal (z-score),[18],0.412
same,glycan array binding signal (z-score),[19],1.26
same,glycan array binding signal (z-score),[20],3.53
same,glycan array binding signal (z-score),[21],-0.112
same,glycan array binding signal (z-score),[22],2.61
same,glycan array binding signal (z-score),Neu5Ac(a2-6)Gal(b1-4)Glc,0.113
same,glycan array binding signal (z-score),[23],0.117
